The values below come from ChEMBL document CHEMBL1157539, “Thousands of chemical starting points for antimalarial lead identification” (Nature, 2010).

What is called Inhibition is how much of the control response was suppressed. High values mean a response far below the control, low ones a response near the control.

This assay relates to HepG2. Put plainly: GSK_TCMDC: Percent inhibition of human HepG2 cell line. Test compounds present at 10uM. Type of assay: functional.
The compound `CCc1cn(C)c2c(N3CCCC3=O)cc(C(=O)N[C@@H](Cc3ccccc3)[C@H](O)CNC3CCCCC3)cc12` showed an Inhibition of 8%.

On to `Oc1ccc2ccccc2c1C=NNc1nc(=Nc2ccccc2)nc(N2CCOCC2)[nH]1`, for which the Inhibition came out at 66%.

Compound `CC1N=C(N)N=C(N)N1OCc1cccc2ccccc12` (stereo not given) registered an Inhibition of 66%.

`CC(C)NCc1cccc(-c2ccc(-c3nc4cc(C(F)(F)F)ccc4[nH]3)cc2)c1.O=C(O)C(F)(F)F` had an Inhibition of 7%.

Compound `COc1ccc2nc(-c3ccccc3)cc(N/N=C/c3ccc([N+](=O)[O-])o3)c2c1` displayed an Inhibition of 90%.

The compound `CCS[C@@H]1O[C@H](COC(=O)c2ccccc2)[C@H](OC(=O)c2ccccc2)[C@H](OC(=O)c2ccccc2)[C@H]1OC(=O)c1ccccc1` had an Inhibition of 4%.

As to `CS(=O)(=O)c1ccc(CNCc2cccc(-c3cccc(-c4nc5cc(C(F)(F)F)ccc5[nH]4)c3)c2)cc1.O=C(O)C(F)(F)F`, the Inhibition came out at 5%.

Compound `COc1cc(NCC(C)CNCc2cn(Cc3ccccc3)c3ccccc23)nc2ccccc12` (stereo not given) showed an Inhibition of 21%.

As to `O=C(NCc1ccco1)c1ccc(CN2CCN(C(c3ccccc3)c3ccccc3)CC2)cc1`, the Inhibition stood at 6%.

`CCCCCc1cc(OC(=O)CCCN(CC)CC)c2c(c1)OC(C)(C)C=C2C1=CCN(Cc2ccc3ccccc3c2)CC1` displayed an Inhibition of 94%.

`CN1CCC(C(=O)N(Cc2ccc(-c3ccc(CNCCc4ccc(S(C)(=O)=O)cc4)cn3)cc2)C2Cc3ccccc3C2)CC1.O=C(O)C(F)(F)F` showed an Inhibition of 21%.

`CCOc1ccccc1CNc1nccc(NCc2ccc(Cl)cc2Cl)n1` yielded an Inhibition of 26%.

Turning to `O=C(/C=C/c1ccc(Cl)c(Cl)c1)NCCCCCN1CCC(NC(=S)Nc2ccc(Cl)c(Cl)c2)CC1`, the Inhibition came out at 29%.

Regarding `COc1cccc2sc(Nc3nc(-c4ccccn4)cs3)nc12`, the Inhibition stood at 41%.

In the case of `CN(CCCc1c[nH]c2ccccc12)CCC1CCC(NC(=O)/C=C/c2ccc(Cl)c(Cl)c2)CC1` (stereo not given), the Inhibition stood at 38%.

The compound `CC(C)N1CCC(Oc2ccc(CN3CCN(C(c4ccccc4)c4ccc(Cl)cc4)CC3)cc2)CC1.Cl` (stereo not given) registered an Inhibition of 44%.

Consider `CCCCSc1c(CNCCCCCCNCc2ccc3ccccc3c2SCCCC)ccc2ccccc12.CS(=O)(=O)O`, for which the Inhibition stood at 99%.

The compound `O=C(/C=C/c1cccc(Br)c1)NCCCCCN1CCC(c2c[nH]c3ccccc23)CC1` came in with an Inhibition of 38%.

In turn, `Nc1nonc1-c1nc2c(-c3cccc(Cl)c3)nccc2n1CCCNC(=O)Cc1ccc(Cl)cc1` came in with an Inhibition of 0%.

`Cc1cc(C(=O)Nc2ccc3c(c2)CCN3C2CCN(Cc3csc4ccccc34)C2)no1` (stereo not given): the Inhibition was determined as 1%.

`COc1cccc(OC)c1C(=O)N1CCC2(CC1)C(=O)N(CC(=O)NC1CCCCC1)CN2c1ccccc1` had an Inhibition of 16%.

The compound `COc1ccc2c(NN=Cc3ccc(F)cc3)ccnc2c1` gave an Inhibition of 14%.

Compound `CCNc1cc(C(=O)N[C@@H](Cc2ccccc2)[C@H](O)CNC(C)(C)c2cccc(OC)c2)cc(N2CCCC2=O)c1.O=CO` returned an Inhibition of 0%.

Consider `COc1ccc2nccc([C@@H](O)CN3CCC(NC(=O)C(c4cc5ccccc5o4)N4CCN(c5ccc(F)cc5)CC4)CC3)c2c1` (stereo not given in full), for which the Inhibition came to 15%.

The compound `O=C(O)c1ccc(NC(=O)C2CC(=O)N(Cc3ccc(Cl)cc3)C(=Nc3ccc(Cl)cc3)S2)cc1` (stereo not given) gave an Inhibition of 0%.

The compound `O=C(Nc1ccc(-c2ccccc2)cc1)Nc1cccc(Cn2cnc(N3CCCNCC3)cc2=O)c1.O=C(O)C(F)(F)F` showed an Inhibition of 8%.

Compound `COc1cccc2c(N/N=C/c3cccc([N+](=O)[O-])c3)ccnc12` had an Inhibition of 12%.

As for `COc1cc2ccccc2cc1CCNCCCCNCCc1cc2ccccc2cc1OC.CS(=O)(=O)O`, the Inhibition stood at 100%.

As to `O=C(Nc1ccc2c(c1)CN(Cc1ccc(N3CCCC3)o1)CCC2)c1ccoc1.O=CO`, the Inhibition was 4%.

For `CC(=O)NCCNc1nccc(N2CCc3ncnc(Nc4ccc(OCc5cccc(F)c5)c(Cl)c4)c3C2)n1`, the Inhibition turned out to be 10%.

As to `COc1cc2nc(NCCc3ccccc3)nc(NCc3cnn(C)c3C)c2cc1OC`, the Inhibition amounted to 13%.

`CCCCOc1ccc(-c2nc3ccccc3[nH]2)cc1` had an Inhibition of 21%.

`Cc1cc(OCCCN2CCC(NS(=O)(=O)c3cc(Br)c(Cl)s3)CC2)c2ccccc2n1`: the Inhibition worked out at 5%.

In turn, `CC(C)c1ccc(NC(=O)c2cccc(CN3CCCN(CC4CCCCC4)CC3)c2)cc1.O=C(O)C(F)(F)F` yielded an Inhibition of 62%.

Compound `CN1CCN(c2ccnc3ccc(NC(=O)Nc4ccc5c(c4)CCC5=O)cc23)CC1` showed an Inhibition of 8%.

`CC(=O)Nc1ccc2[nH]cc(C3CCN(CCC4CCN(C(=O)/C=C/c5ccc(Cl)c(Cl)c5)CC4)CC3)c2c1`: the Inhibition was 13%.

`CC(=O)Nc1ccc(CN2CCC(NC(=O)c3ccc(-c4cccc(C(F)(F)F)c4)s3)CC2)cc1.O=C(O)C(F)(F)F`: the Inhibition is reported as 35%.

Compound `COc1cccc(OC)c1CN1CCC(N(C)CCCCCCCCCN2CCC(OC(=O)Nc3ccccc3-c3ccccc3)CC2)CC1` yielded an Inhibition of 100%.

The compound `N#Cc1ccc(N/C(=N\c2ccc(-c3ccccc3)cc2)NC2CCCc3ccccc32)c(O)c1` (stereo not given) showed an Inhibition of 0%.

On to `Cc1ccc(NC(=O)Nc2ccc(Cl)c(C(F)(F)F)c2)cc1-c1ccc(C(=O)Nc2ccncc2)cc1`, for which the Inhibition is listed as 77%.
